Composite z-score and composite Z-score data for 17 compounds are collected here from PubChem BioAssay.

Activity calls are given as the source filed them.

Assay [1] has as its target Albumin (Bos taurus) (UniProt P02769). Description: compounds binding labelled BSA control protein – biochemical, small-molecule microarray, Alexa647 label, 635/667 nm fluorescence, artefact control for SMM control protein annotation, profiling panel (AID 1118).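 Further: score merges 667 nm emission intensity and signal-to-noise per printed compound spot.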 The conditions noted are these: BSA-A647 binding, fluorescence 635 nm, higher = more signal.
Assay [2] in a line: probe aXIP binding to arrayed compounds – biochemical, NeuroSMM set, 635/667 nm fluorescence, primary screen (AID 1119).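 Further: probe is the protein aXip251-270 applied at 1 µg/mL to compound-printed slides; binding of probe to printed compounds measured as 667 nm fluorescence plus signal to noise.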 As to conditions: small-molecule microarray, higher = more signal, called active from +8 up or from −8 down.
Assay [3] is described as follows: probe aNOTCH3 binding on compound microarray – biochemical, small-molecule microarray, 635/667 nm fluorescence, primary screen (AID 1120).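 Further: probe is a biotin-tagged antibody raised against NOTCH3 rather than NOTCH3 protein; score merges spot fluorescence near 667 nm with spot signal to noise.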 The conditions noted are these: higher = more signal.
Assay [4] is described as follows: probe aNOTCH2 binding on compound microarray – biochemical, small-molecule microarray, 635/667 nm fluorescence, primary screen (AID 1121).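 Further: score merges feature fluorescence read at 667 nm with its signal to noise.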 As to conditions: higher = more signal.
Assay [5] deals with Carbonic anhydrase 2 (Homo sapiens) (UniProt P00918). The experiment in a line: compounds binding carbonic anhydrase 2 – biochemical, small-molecule microarray, Alexa647-labelled CAII, profiling panel (AID 1122). The conditions noted are these: CAII-A647 binding fluorescence, higher = more signal.
Assay [6] is described as follows: COS7 lysate on small-molecule microarray, probe aHis, 635 nm (AID 1123).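 Further: z-score combines 667nm fluorescence intensity with signal-to-noise per printed compound spot.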 As to conditions: COS7 cell lysate, fluorescence, higher = more signal.
Assay [7] can be described thus: probe aLAP1 signal on lysate-treated microarray – cell lysate, small-molecule microarray, COS7 lysate, primary screen (AID 1124).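 Further: lysate comes from COS7 cells expressing LAP1 and is applied at 0.3 µg/mL; score merges spot fluorescence near 667 nm with signal-to-noise over triplicate slides.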 The conditions noted are these: probe aLAP1, fluorescence, higher = more signal.
The subject of assay [8] is Sam68 (KHDRBS1). Description: compounds binding KHDRBS1 protein – biochemical, small-molecule microarray, 635 nm fluorescence, primary screen (AID 1125).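 Further: score merges 667 nm channel intensity with signal to noise over triplicate slides.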 The conditions noted are these: higher = more signal.
The subject of assay [9] is Chordin-like protein 2 (CHRDL2). The experiment in a line: compounds binding chordin-like 2 – biochemical, small-molecule microarray, 635 nm fluorescence, primary screen (AID 1126).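 Further: printed compound slides probed with Chrdl2 protein at 4 µg/mL for 1 h at 4 C; score merges 667 nm emission intensity with signal to noise over three replicate slides.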 As to conditions: fluorescence 635 nm, higher = more signal.
For assay [10], the target named is Concanavalin-A (Canavalia ensiformis) (UniProt P02866). Description: compounds binding concanavalin A lectin – biochemical, small-molecule microarray, Alexa647 label, 635 nm, artefact control for SMM control protein annotation, primary screen (AID 1127).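 Further: z combines 667 nm emission intensity with signal-to-noise across three replicate slides.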 The conditions noted are these: ConA-A647 binding fluorescence, higher = more signal.
Chain of Concanavalin-A (Canavalia ensiformis) (P02866 whole entry, looked up): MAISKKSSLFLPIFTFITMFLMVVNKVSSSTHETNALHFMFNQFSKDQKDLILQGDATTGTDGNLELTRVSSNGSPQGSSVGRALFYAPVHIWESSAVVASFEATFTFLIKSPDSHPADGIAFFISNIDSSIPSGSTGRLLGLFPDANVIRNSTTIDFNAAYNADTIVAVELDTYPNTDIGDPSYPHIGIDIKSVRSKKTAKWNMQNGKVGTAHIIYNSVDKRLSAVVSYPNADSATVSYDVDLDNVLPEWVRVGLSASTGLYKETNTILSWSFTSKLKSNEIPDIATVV

Chain of Albumin (Bos taurus) (P02769 whole entry, looked up): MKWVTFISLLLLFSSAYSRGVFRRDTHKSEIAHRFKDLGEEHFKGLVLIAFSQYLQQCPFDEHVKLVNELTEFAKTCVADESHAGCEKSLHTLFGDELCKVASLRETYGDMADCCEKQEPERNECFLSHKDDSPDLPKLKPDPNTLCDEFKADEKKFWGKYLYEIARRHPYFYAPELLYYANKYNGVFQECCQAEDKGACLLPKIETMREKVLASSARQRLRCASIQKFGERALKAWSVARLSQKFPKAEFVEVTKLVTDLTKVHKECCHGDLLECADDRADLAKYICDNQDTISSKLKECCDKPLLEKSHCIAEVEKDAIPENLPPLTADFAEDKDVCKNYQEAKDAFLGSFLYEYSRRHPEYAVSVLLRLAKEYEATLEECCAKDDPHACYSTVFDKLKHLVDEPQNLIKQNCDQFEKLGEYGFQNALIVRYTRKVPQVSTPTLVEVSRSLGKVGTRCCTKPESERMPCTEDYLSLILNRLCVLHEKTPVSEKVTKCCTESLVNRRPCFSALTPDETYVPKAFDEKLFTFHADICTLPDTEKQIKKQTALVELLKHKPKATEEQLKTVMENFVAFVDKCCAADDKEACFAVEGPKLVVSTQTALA

Regarding `COC(=O)[C@@]1(Cc2ccc(F)cc2)[C@H]2c3cc(C(=O)N(C)C)n(CCc4ccc(OC)c(Br)c4)c3C[C@H]2CN1C(=O)c1ccccc1`, the composite z-score in assay [1] was 0.939; in [3] it was 0.613; in assay [4] it was 0.363; in assay [5] it was 0.487; in assay [6], 1.44; in [7], 0.0915. For the same compound, the composite z-score in assay [8] is -0.111; in assay [9] it was -0.66; in assay [10] it was 0.793. For the same compound, the composite Z-score in [2] was 0.562 (inactive).

With `NC(=O)[C@@]1(Cc2ccccc2)COC(c2ccc(OCCCO)cc2)=N1`, the composite z-score in [1] was 0.456; in assay [3], -0.0647; in assay [4] it was 0.513; in [5] it was 0.815; in [6], 2.91; in [7], -0.238. In addition, the composite z-score in assay [8] was -0.442; in [9], -0.165; in assay [10] it was -0.978. Moreover, the composite Z-score in assay [2] was 0.08 (inactive).

Take `Cc1ccc(N2C(=O)c3ccccc3[C@@H](C(=O)NCCCN(C)C)[C@@H]2c2ccc(CO)cc2)nc1`: the composite z-score is -0.0424 in assay [1]; -0.416 in assay [3]; -0.244 in [4]; -0.0786 in [5]; -0.515 in assay [6]; -0.225 in assay [7]. For the same compound, the composite z-score in assay [8] was -0.292; in assay [9], -0.283; in [10], 0.375. Moreover, the composite Z-score in assay [2] is 0.403 (inactive).

Regarding `CO[C@H]1O[C@H](CO)[C@@H](OC(=O)Nc2ccc(Br)cc2)[C@@H]2OC(=O)[C@@H](Cc3ccccc3)C/C=C/C[C@H](Cc3ccccc3)C(=O)O[C@@H]12`, the composite z-score is 0.771 in [1]; 0.11 in assay [3]; -0.0601 in assay [4]; 0.635 in [5]; 1.65 in assay [6]; 0.0964 in assay [7]. Also, the results for the composite z-score in assay [8], in assay [9] and in assay [10] were 0.968, -0.173 and 0.516, respectively. Further, the composite Z-score in assay [2] was -1.09 (inactive).

Regarding `COCCOC(=O)N1C(=O)[C@@]2(c3cc(C#CC4=CCCCC4)ccc31)[C@H](c1ccccc1OCCO)N1[C@H](c3ccccc3)[C@H](c3ccccc3)OC(=O)[C@H]1[C@@H]2C(=O)N1CCN(c2ncccn2)CC1`, the composite z-score is 0.326 in assay [1]; 0.212 in assay [3]; -0.154 in assay [4]; 0.214 in assay [5]; 0.634 in assay [6]; 0.297 in assay [7]. Further, the composite z-score in assay [8] was 1.06; in [9], 0.374; in assay [10], 1.06. Moreover, the composite Z-score in assay [2] was -0.17 (inactive).

For `Cc1ccc(S[C@]2(C(=O)NCCN3CCOCC3)CC(=O)N(Cc3ccccc3Cl)[C@@H]2c2ccc(CO)cc2I)cc1`, the composite z-score in assay [1] is 0.243; in assay [3], 0.0226; in [4], 0.584; in assay [5] it was 0.805; in assay [6], 2.75; in assay [7] it was 1.49. The composite z-score in assay [8] is 0.653; in [9], -0.35; in [10], -0.763. Besides, the composite Z-score in assay [2] is 0.555 (inactive).

On to `CN(C)CCCCCCNC(=O)[C@@H]1C[C@@H]2C(=O)N3CCC[C@H]3C(=O)N2[C@@H]1c1cccc(OCCO)c1`, for which the composite z-score in assay [1] is -0.694; in assay [3] it was 0.278; in [4], -0.13; in assay [5], 0.591; in assay [6] it was 2.73; in [7] it was 0.87. Also, the composite z-score in assay [8] came to 1.31; in assay [9] it was 1.42; in assay [10] it was 1.13. Further, the composite Z-score in assay [2] was 0.759 (inactive).

As to `CCOC(=O)C[C@H]1[C@H](OC(=O)Cc2ccc3c(c2)OCO3)[C@@H](NC(=O)c2ccc3ccccc3n2)c2cc(OCCCO)ccc2N1C(=O)c1ccccc1`, the composite z-score in assay [1] was -0.233; in assay [3], -0.124; in [4], -0.18; in assay [5], 0.0645; in assay [6], 0.109; in assay [7] it was -0.115. The composite z-score in assay [8] was 0.416; in assay [9] it was 0.528; in assay [10], 0.321. Further, the composite Z-score in assay [2] is 0.221 (inactive).

`COc1ccc([Si](C)(C)[C@@H]2[C@@H](CC(=O)N3CCC[C@H]3CO)O[C@]3(C(=O)N(Cc4cccc(N5C(=O)COc6ccccc65)c4)c4ccccc43)[C@H]2C)cc1`: the composite z-score is 0.577 in [1]; -0.0821 in [3]; -0.167 in assay [4]; 0.462 in [5]; 0.664 in assay [6]; 0.271 in assay [7]. In addition, the composite z-score in assay [8] was 1.3; in assay [9], 0.291; in [10] it was 1.12. The composite Z-score in assay [2] was 0.254 (inactive).

For `C=C(COC)/C(=C/C[C@H](OC(=O)c1ccncc1)c1ccccc1OCCO)c1cc(C(=O)OC)ccc1OC`, the composite z-score was 0.601 in [1]; 0.118 in [3]; -0.11 in assay [4]; 0.752 in assay [5]; 1.2 in assay [6]; 0.0479 in [7]. The composite z-score in assay [8] is 1.27; in assay [9], 0.0156; in assay [10] it was 0.784. Besides, the composite Z-score in [2] is 0.614 (inactive).

Take `CC1CC/C=C\[C@H]2OC34C=CCN(c5ccc(Cl)cc5)C(=O)[C@H]3N(C(C)CO)C(=O)[C@]4(C)C2C(=O)O1` (stereo not given in full): the composite z-score in assay [1] is -1.07; in assay [3], -0.322; in [4], -0.14; in assay [5], 0.768; in [6], -0.66; in assay [7] it was 1.27. In addition, the figures for the composite z-score in assay [8], in assay [9] and in [10] were -0.297, -0.482 and -0.863, respectively. Moreover, the composite Z-score in assay [2] was -0.408 (inactive).

In the case of `CC1CC/C=C\[C@H]2OC34C=CCN(C(C)C)C(=O)[C@H]3N(CCO)C(=O)[C@@H]4C2C(=O)O1` (stereo not given in full), the composite z-score in [1] is -0.935; in assay [3], -0.312; in [4], -0.125; in assay [5] it was 0.933; in assay [6], -0.31; in assay [7] it was 0.492. Further, the values for the composite z-score in assay [8], in assay [9] and in [10] were -0.175, -1.26 and -1.8, respectively. Besides, in [2], the composite Z-score is -0.0467 (inactive).

`COc1ccc(CCNC(=O)[C@@H]2c3ccccc3C(=O)N(C3CCCCC3)[C@H]2c2ccc(CO)cc2)cc1`: the composite z-score was -0.295 in [1]; -0.119 in assay [3]; -0.0317 in assay [4]; 0.608 in [5]; 2.15 in assay [6]; 0.922 in assay [7]. Moreover, the composite z-score in assay [8] is 0.508; in [9], -0.524; in assay [10] it was 0.802. The composite Z-score in [2] was 0.0861 (inactive).

With `CCCCN1CC=CC23O[C@@H]4/C=C\CCC(C)OC(=O)C4[C@H]2C(=O)N(CCCO)[C@@H]3C1=O` (stereo not given in full), the composite z-score in [1] is -0.741; in assay [3] it was -0.41; in [4], -0.171; in assay [5] it was 0.283; in assay [6], -0.0462; in assay [7] it was 0.359. Also, the values for the composite z-score in assay [8], in assay [9] and in [10] were -0.62, -1.38 and 0.12, respectively. In addition, the composite Z-score in assay [2] was 0.986 (inactive).

Turning to `C=CC[C@@H](OC(=O)Nc1ccc(OC)cc1)c1ccc(O)c(F)c1`, the composite z-score in [1] was 0.66; in [3], -0.266; in assay [4], -0.153; in assay [5] it was 0.493; in [6] it was 1.93; in assay [7], 0.738. The composite z-score in [8] was -0.56; in assay [9] it was -0.861; in assay [10], -0.9. In addition, the composite Z-score in assay [2] was 0.683 (inactive).

As to `CCCNC(=O)[C@@]1(Sc2ccc(C)cc2)CC(=O)N(C2Cc3ccccc3C2)[C@@H]1c1ccc(CO)cc1I`, the composite z-score in assay [1] is -0.533; in [3], 0.606; in [4], -0.0186; in assay [5], 0.427; in assay [6], 0.807; in assay [7], 0.702. For the same compound, the composite z-score was 0.95 in [8], 0.378 in [9] and -0.162 in assay [10]. For the same compound, the composite Z-score in assay [2] was -0.0764 (inactive).

Consider `CCOC(=O)C1=C[C@@H](C(C)C)N(S(=O)(=O)c2ccc(C)cc2)[C@H]1c1ccc(C(F)(F)F)cc1`, for which the composite z-score in assay [1] was 0.665; in [3], 0.256; in assay [4], -0.0438; in assay [5] it was 0.173; in assay [6], 2.52; in assay [7], 0.327. Also, the values for the composite z-score in [8], in assay [9] and in assay [10] were 1.31, 0.106 and 1.05, respectively. For the same compound, the composite Z-score in [2] was 0.559 (inactive).
